In all, about 48,000 compounds went through this assay and about 13,000 (27%) showed an effect of 50% or more. Some of the results follow.
The compounds below were run on Wolbachia pipientis (assay: Anti-Wolbachia Cell-Based Screen). Conditions: 5 µM.
Type: functional
Set-up: scale not given: in the data most compounds retested in dose-response had high values

Row | Structure (SMILES) | Percent Effect [%]
1 | CC(=O)N1CCC(NC(C)c2cnn(-c3ccc(F)cc3F)c2C)CC1 (centres undefined) | -2.797
2 | COC(=O)N1CCN(Cc2ccccc2Cl)CC1 | 0.9968
3 | O=S(=O)(CC1CCOCC1)NCc1ccnc(O)c1 | 1.758
4 | CC(=O)N1CCCN(C(=O)c2csc(-c3ccc(C)cc3C)n2)CC1 | -4.506
5 | COc1ccc2nc(C3CC3)cc(C(=O)NCc3ncnn3C)c2c1 | -9.156
6 | CCCNC(=O)CNc1ccc(C(=O)N2CCCCC2C)cc1C (centres undefined) | -8.167
7 | Cn1nc(Cn2ccnc2)c2c1CN(c1ncccn1)C2.O=C(O)C(F)(F)F | -4.507
8 | Cn1cnnc1C1CCCN(c2nc3ccccc3o2)C1 (centres undefined) | -0.3699
9 | CCOc1cc(NC(=O)N2CCC(c3nnc[nH]3)CC2)ccc1C | 11.09
10 | CCn1cc(CNCc2ccc(C(=O)OC)cc2)c(C)n1 | 153.8
11 | Cn1cc(C(=O)N[C@H]2CN(S(C)(=O)=O)[C@@H]3CCCO[C@H]23)cn1 | 0.3212
12 | CCN(CC1CCOC1)C(=O)c1ccccc1S(=O)(=O)CC (centres undefined) | 111.1
13 | CCOC1COC2(CCN(Cc3cccc(C)n3)CC2)C1.O=C(O)C(F)(F)F (centres undefined) | 109.8
14 | CC(C)Oc1ccc(NCc2ccc([S+](C)[O-])cc2)c(F)c1 (centres undefined) | 7.808
15 | COC(=O)[C@@H]1Cc2c[nH]c3cccc(c23)[C@H](CC(C)C)N1 | -15.46
16 | Cc1cnn(-c2cncc(C(N)=O)c2)c1 | -7.115
17 | C1CC(N2C[C@@H]3COC[C@]3(COCC3CCOCC3)C2)C1.O=C(O)C(F)(F)F | 101.5
18 | Cc1cnc(N2CCc3ncnc(N4CCN(C)CC4)c3CC2)nc1.O=C(O)C(F)(F)F | -5.23
19 | CN1CCS(=O)(=O)[C@@H]2CCN(C(=O)CC(C)(C)C)CC[C@@H]21.O=C(O)C(F)(F)F | 96.97
20 | O=C(NCCNc1ncccn1)C1CCN(CC(F)(F)F)CC1 | 1.799
21 | C1CC(c2noc(C3CC3)n2)CN(Cc2noc(C3CC3)n2)C1 (centres undefined) | 0.1706
22 | COc1ccc(CN2CC(O)CN(C(=O)c3ccccc3)CC2=O)cc1 (centres undefined) | 119
23 | CCS(=O)(=O)N1CC[C@@H]2[C@H](CC1)N(CC(C)C)CCS2(=O)=O.O=C(O)C(F)(F)F | -5.407

Row | Structure (SMILES) | Percent Effect [%]
24 | O=C(O)C(F)(F)F.O=C([C@H]1COC[C@H]2CN(c3ncc(F)cn3)C[C@H]21)N1CCOCC1 | -8.043
25 | COc1ccc(C)cc1CC(=O)N1CC[C@@]2(CCCO2)[C@@H](O)C1 | 110.1
26 | O=C(NCCC1CN(C2CCCC2)CCO1)c1c[nH]c(=O)[nH]c1=O (centres undefined) | 104.1
27 | CCOC1COC2(CCN(c3ncc(C)cn3)CC2)C1 (centres undefined) | 100.2
28 | Cc1ccc(N2CCC(C3CCN(CC(C)C)CC3)C2)nn1 (centres undefined) | -23.48
29 | N#Cc1cccc(CS(=O)(=O)NCC(O)Cc2ccccc2)c1 (centres undefined) | -5.845
30 | N#Cc1cccc(CN2CCCC2c2ccc[nH]2)c1 (centres undefined) | 7.816
31 | CNC(=O)[C@H]1C[C@@H]2CN(S(=O)(=O)c3ccc(OC)cc3)C[C@@H]2N1C.O=C(O)C(F)(F)F | -8.898
32 | Cn1cc2ncn(CCNc3cccnc3)c(=O)c2n1 | -8.591
33 | CCC(C)N(C)C(=O)Nc1ccc(N2CCSCC2)cc1C (centres undefined) | -11.87
34 | CCCn1ncc(CN(CCN(C)C)Cc2ccsc2)c1C | 0.1145
35 | O=C([C@@H]1CCO[C@@H]2CCN(CC3CCOCC3)C[C@H]21)N1CCCC1 | -12.21
36 | CN1CCCCC(C2CCN(S(=O)(=O)c3cn(C)cn3)CC2)C1=O (centres undefined) | 106.2
37 | Cc1noc(C)c1-c1cncc(CC2CCN(C(=O)c3cc[nH]n3)C2)n1 (centres undefined) | 110.9
38 | COc1c(CNC2CCN(c3ncccn3)CC2)c(C(C)C)nn1C | -7.484
39 | Cc1cccc(C)c1NC(=O)c1cc(S(N)(=O)=O)c(C)o1 | 102.4
40 | COC(=O)N1CCc2ccccc2C1C(=O)NCc1ccccn1 (centres undefined) | -3.953
41 | O=C(COCC1CC1)N1CCN(C(=O)Cc2ccccn2)CC1 | 1.286
42 | CC(=O)N[C@@H]1CN(Cc2ccccc2-n2nc(C)cc2C)C[C@H]1C(C)C | 5.074
43 | COC(C)C(=O)Nc1cc(C(=O)N2CCSCC2)ccc1C (centres undefined) | -22.96
44 | COc1cccc2c1OCC(CNc1ccc(C)nn1)C2 (centres undefined) | -0.7094
45 | O=C(O)CN1CCc2onc(C(c3ccccc3)c3ccccc3)c2C1 | -16.17
46 | O=C(CCc1nc(Cl)n[nH]1)NC1CCCN(C2Cc3ccccc3C2)C1 (centres undefined) | -44.69

Row | Structure (SMILES) | Percent Effect [%]
47 | Cc1ccccc1CCCN1C(=O)CC2(CCSC2)C1=O (centres undefined) | 0.3605
48 | O=C(NCCCn1nc2ccccn2c1=O)NC1CCC(O)CC1 (centres undefined) | -5.846
49 | Cn1ccnc1-c1cccc(NC(=O)NCCCO)c1 | -3.437
50 | CCC(=O)NC(CC)c1ccccc1C (centres undefined) | 115.1
51 | COCCNC(=O)CCC1CCN(Cc2cccc(SC)c2)CC1 | 4.456
52 | CCOC1COC2(CCN(CC3CC3)CC2)C1.O=C(O)C(F)(F)F (centres undefined) | 97.53
53 | CCCNC(=O)Cn1nc(C(C)C)c2cnn(C(C)(C)C)c2c1=O | 13.78
54 | O=S1(=O)C[C@@H]2[C@H](C1)N(Cc1cccc(O)c1)CCN2CC1CC1 | -9.844
55 | CC(C)Oc1cc(N2CC[C@@H](N3CCOCC3)[C@H](O)C2)nc(N)n1 | -17.76
56 | CC(C)OC(=O)CC(NC(=O)CCn1cccn1)c1ccccc1 (centres undefined) | -19.71
57 | CCCS(=O)(=O)N1C[C@@H](c2nc(C)no2)C[C@H]2OCC[C@H]21 | 120.5
58 | COc1cc(N2CCn3cc(CNc4ccccn4)nc3C2)ncn1 | 0.6158
59 | CCS(=O)(=O)CCNC(=O)[C@@]12CNC[C@@H]1CN(C1CCCC1)C2 | 17.06
60 | CC(C)c1nnc2n1CCN(CC(=O)Nc1sccc1C#N)C2 | -2.717
61 | COCCN(CC(F)F)c1cc(C(F)(F)F)nc2ncnn12 | -7.811
62 | CCN1CCN(C2CCN(C(C(N)=O)c3ccccc3)CC2)C1=O (centres undefined) | -3.87
63 | CS(=O)(=O)N1CCO[C@@H]2CN(C(=O)C3CCOC3)CC[C@@H]2C1 (some centres undefined) | 99.33
64 | COc1ccc(CN(C(=O)C2CCCS2)c2ccncc2)cc1 (centres undefined) | -11.82
65 | O=C(Nc1ccccn1)C1CCN(Cc2cc3c(cc2O)OCO3)CC1 | 98.75
66 | O=C(COC[C@]12COC[C@H]1CN(C1CCC1)C2)N1CCCC1.O=C(O)C(F)(F)F | 91.79
67 | CN(C)C(=O)c1ccc2c(c1)N(C)C(CC(=O)NC(C)(C)CO)CO2 (centres undefined) | -1.046
68 | CS(=O)(=O)N1CC[C@H]2OCC[C@@]2(C(=O)NCC2CC2)C1 | 83.9
69 | CCc1cnc(N2CCOC(CCOC)C2)nc1 (centres undefined) | -10.95

Row | Structure (SMILES) | Percent Effect [%]
70 | CC(C)NC1CCc2c(ccc(=O)n2CCN(C)C)C1.O=C(O)C(F)(F)F.O=C(O)C(F)(F)F (centres undefined) | 8.884
71 | O=C(O)C(F)(F)F.O=S(=O)(N[C@@H]1CCO[C@]2(CCN(CC3CCOCC3)C2)C1)C1CC1 | -3.129
72 | Cn1cc(-c2ncnc3c2CCN(CC2CCOC2)CC3)cn1.O=C(O)C(F)(F)F (centres undefined) | 97.72
73 | CN(C)[C@H]1COC[C@@H]2CN(Cc3ccc4c(c3)OCO4)C[C@@H]21.O=C(O)C(F)(F)F.O=C(O)C(F)(F)F | -0.2221
74 | CCN(Cc1nc(COC)no1)Cc1cccnc1NC(=O)C(C)(C)C | -4.491
75 | Cc1cc2c(cc1C)OC1(C=C2)CCN(CC(=O)N2CCOCC2)CC1 | 107.9
76 | CC(C)c1nc(C2CCCN(C(=O)CCc3cscn3)C2)no1 (centres undefined) | 114.7
77 | COc1ncnc2c1CCN(c1cc(C(F)(F)F)ncn1)CC2 | -19.6
78 | Cc1n[nH]cc1CNC1CCN(c2ccc(F)cc2)CC1.Cl | -3.892
79 | Cc1cc(C)n(CC2CCCN2Cc2cscn2)n1 (centres undefined) | -19.73
80 | Cc1occc1C(=O)N1CCC2(CCN(Cc3ccccn3)C2=O)C1.O=C(O)C(F)(F)F (centres undefined) | 103.9
81 | CCC(Nc1ccc(Oc2ccc(C#N)cc2OC)cc1)C(N)=O (centres undefined) | -15.11
82 | CCNC(=O)N1C[C@@H]2OCC(=O)N(CC3CCCCC3)[C@@H]2C1 | -5.369
83 | N#Cc1ccccc1CC1CCCS(=O)(=O)C1 (centres undefined) | 23.18
84 | Cc1nc2cc(O)nn2c(C)c1CCC(=O)NCCc1nccn1C | 84.09
85 | CC1=Nc2c(c(O)nn2C(C)C)C(c2cn(C)nc2C)S1 (centres undefined) | 105.3
86 | CC1=N[C@@]2(CC[C@@H]3CN(CC(=O)N(C)C)C[C@@H]32)C(=O)N1CC(C)C.O=C(O)C(F)(F)F | 6.41
87 | CS(=O)(=O)N1CCCC(C(=O)Nc2cnn(Cc3ccc(Cl)cc3)c2)C1 (centres undefined) | 106.8
88 | CN(C)C(=O)N1CCN(Cc2ccc3occc3c2)[C@H]2CS(=O)(=O)C[C@H]21 | -2.327
89 | COCCC(=O)N1CCC2(CC1)CC(c1ccccc1)CN(C1CC1)C2 (centres undefined) | -1.605

— ChEMBL document CHEMBL3988442, “University of Dundee, Small-Polar-MMV Screening Library” (2021)
